In the library only some 5.7% were active in any assay of this set; here they are far more common.
GLP1R ag – qHTS of GLP-1 Receptor Agonists; HEK293 GLP-1R CRE-luciferase, luminescence, 4-6 h; cells express a hypersensitive GLP-1R form; Potency, µM (series often up to 45.6 µM), inactives show at the highest dose activation, usual class: activators; 0.007% of 380,000 active; further: potency means the concentration at half of the fitted maximal effect; % of control where 0% means no effect
Target sequence (P43220 whole entry, looked up): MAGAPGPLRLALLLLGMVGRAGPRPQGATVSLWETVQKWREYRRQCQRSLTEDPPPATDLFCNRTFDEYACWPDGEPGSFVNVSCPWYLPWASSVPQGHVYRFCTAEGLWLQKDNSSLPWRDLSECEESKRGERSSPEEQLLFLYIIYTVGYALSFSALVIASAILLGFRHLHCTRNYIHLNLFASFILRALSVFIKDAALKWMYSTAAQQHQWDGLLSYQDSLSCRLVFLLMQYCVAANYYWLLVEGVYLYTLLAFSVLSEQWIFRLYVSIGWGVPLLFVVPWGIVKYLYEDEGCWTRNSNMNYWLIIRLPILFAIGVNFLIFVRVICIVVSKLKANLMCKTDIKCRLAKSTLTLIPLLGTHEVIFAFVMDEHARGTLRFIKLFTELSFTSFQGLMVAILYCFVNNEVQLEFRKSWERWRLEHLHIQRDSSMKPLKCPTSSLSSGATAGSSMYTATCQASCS
D3 antag – qHTS of D3 Dopamine Receptor Antagonist: qHTS; D(3) dopamine receptor (Homo sapiens), P35462; D3R cells, DiscoveRx beta-arrestin luminescence, antagonist mode; stronger effect = lower value; max response, negative = inhibition, %; 2.5% of 360,000 active; in the data active means max response below about -50%; inconclusive means no clear call, values can overlap the other calls; further: on the % scale 0 is the no-effect control and ±100 the full control effect
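Cells plated overnight at 1500 cells/well, then exposed to library compounds with dopamine controls for 90 minutes at 37 degrees C. DiscoveRx reagent added for 30–60 minutes at room temperature; luminescence read, quantitative HTS format.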
ClpP mod – qHTS Assay for Activators of ClpP. ATP-dependent Clp protease proteolytic subunit (Bacillus subtilis (strain 168)), P80244. 1.9% of 340,000 active. Potency, µM (series often up to 57.5 µM), without a hit: top-dose activity change, negative = active. purified B. subtilis ClpP, FRET peptide cleavage, 20 min; active means well fitted falling curve with a large enough effect; inconclusive means small, poorly fitted or top-dose-only effect; inactive means no such curve, though single readings can be large or run the other way; further: potency means the concentration at half of the fitted maximal effect; the source files actives as falling curves though it sought activators and does not explain the sign; nearly all actives have a fitted effect of over 65% in size
Target sequence (P80244 whole entry, looked up): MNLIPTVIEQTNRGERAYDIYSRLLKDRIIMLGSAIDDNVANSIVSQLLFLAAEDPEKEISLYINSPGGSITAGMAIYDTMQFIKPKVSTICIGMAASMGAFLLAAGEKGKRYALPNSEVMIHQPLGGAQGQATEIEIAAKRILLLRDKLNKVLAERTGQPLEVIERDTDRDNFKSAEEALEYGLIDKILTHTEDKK
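Buffer: 100 mM Tris/HCl pH8, 100 mM KCl, 0.05% low protease BSA, 2.5% glycerol, 0.01% Tween-20. ClpP 10 microg/mL final; 20 min RT; delta FRET normalized to ADEP and DMSO controls.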
GLP-1R inv ag – qHTS of GLP-1 Receptor Inverse Agonists (Inhibition Mode); Glucagon-like peptide 1 receptor (Homo sapiens), P43220; HEK293 GLP-1R CRE-luciferase, luminescence, 24 h; GLP-1R form is constitutively active; Potency, µM (doses to about 38.3 µM), for the others: at the highest dose activity change, negative = inhibition, actives largely listed as inhibitors; 1.6% of 410,000 active; further: potency means the concentration at half of the fitted maximal effect; on the % scale 0 is the no-effect control and ±100 the full control effect; nearly all actives have a fitted effect of over 55% in size
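Inverse agonists were sought by their lowering of basal cAMP reporter luciferase output in HEK293 cells stably carrying constitutively active human GLP-1R, after 24 h compound treatment.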
HEK293 tox – qHTS of GLP-1 Receptor Inverse Agonists: Cytotox Screen | HEK293 cAMP-luciferase reporter cells, luminescence, 24 h | Potency, µM (top dose mostly 38.3 µM), without a hit: top-dose activity change, negative = inhibition, most hits filed as inhibitors | 0.13% of 410,000 active;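 further: loss of luciferase light is scored as toxicity; potency means the concentration at half of the fitted maximal effect; on the % scale 0 is the no-effect control and ±100 the full control effect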
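Here, cytotoxicity is scored as loss of luminescence. The MLSMR collection was tested on cells seeded in medium containing 10% Nu serum, with a 24 hr compound exposure preceded by 12 hours of culture.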
D3 ag – qHTS of D3 Dopamine Receptor Agonist: qHTS; 0.58% of 410,000 active; D3R DiscoveRx beta-arrestin cells, luminescence, 90 min; max activation, %; AID 652048, 2013; D(3) dopamine receptor (Homo sapiens), P35462; in the data active means max activation above about 30%; further: 0% is about no effect
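Agonist mode: compounds and dopamine controls were applied to plated cells for 90 min at 37 degrees C after an overnight attachment at 1500 cells/well. Luminescent read-out followed 30 - 60 minutes at room temperature with DiscoveRx detection reagent.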
The depositor's hits bear a star; ! = repeats disagree. Unless noted, the call rests on the fitted dose curve; in most records, active means well fitted curve in the direction sought with a large enough effect; inconclusive means small, poorly fitted or top-dose-only effect, or another doubt; inactive means no such curve, though single readings can be large; an effect the other way counts as inactive or inconclusive.

Screening CCCCN1CCc2c(c3ccccc3n2Cc2ccccc2)C1 returned GLP1R ag -3%, D3 antag -93*, ClpP mod 4%, GLP-1R inv ag inconclusive, HEK293 tox inconclusive and D3 ag -21.
`Nc1nnc(-c2cn(-c3ccccc3)nc2-c2ccccc2)o1` gave GLP1R ag inconclusive, D3 antag -14, ClpP mod 25µM*, GLP-1R inv ag 4%, HEK293 tox 1% and D3 ag -7.
`COc1ccc(C(=O)O)cc1S(=O)(=O)N1CCN(c2ccccn2)CC1` gave GLP1R ag 0%, D3 antag 3, GLP-1R inv ag 4%, HEK293 tox -5% and D3 ag -1.
Screening CN(C)S(=O)(=O)c1ccc2c(c1)N(CC(=O)NCc1ccc(F)cc1)C(=O)CS2 returned ClpP mod 1%, GLP-1R inv ag -7%, HEK293 tox 3% and D3 ag -14.
O=C(COc1ccc2ccccc2c1)Nc1ccc(Cc2ccncc2)cc1 was read as GLP1R ag 6%, D3 antag -16, ClpP mod 0%, GLP-1R inv ag -3%, HEK293 tox -3% and D3 ag -9.
For Cc1ccc2sc(-c3ccc(N)cc3)nc2c1 the results were ClpP mod 37%, GLP-1R inv ag inconclusive, HEK293 tox -2% and D3 ag -12.
`Cc1[nH]c2ccccc2c1C1=NNC(=Nc2ccc(F)cc2)SC1` gave GLP1R ag -2%, D3 antag -8, ClpP mod -10%, GLP-1R inv ag 11µM*, HEK293 tox inconclusive and D3 ag 11.
Screening CC(C)(C)OC(=O)N1CCC(c2c(C(=O)NCc3cccs3)cnn2-c2ccc(F)cc2F)CC1 returned ClpP mod 2%, GLP-1R inv ag inconclusive, HEK293 tox -13% and D3 ag -7.
O=[N+]([O-])c1ccccc1N(S(=O)(=O)c1ccccc1)S(=O)(=O)c1ccccc1 was read as GLP1R ag -4%, D3 antag -18, ClpP mod -1%, GLP-1R inv ag -15%, HEK293 tox 2% and D3 ag -10.
For COc1cc2ccccc2cc1C(=O)NC1CCC(C)CC1 (stereo not given) the results were GLP1R ag inconclusive, D3 antag -5, ClpP mod 3%, GLP-1R inv ag 10µM*, HEK293 tox -9% and D3 ag 10.
Screening CCOC(=O)[C@H]1[C@H]2COc3ccc(Br)cc3[C@@H]2N2C(=O)c3cc(Br)ccc3NC(=O)[C@@]12C returned GLP1R ag -2%, D3 antag 0, ClpP mod -3%, GLP-1R inv ag 2.8µM*, HEK293 tox -49% and D3 ag -11.
CN(C)S(=O)(=O)Nc1ccccc1C(N)=O was read as GLP1R ag 4%, D3 antag -4, ClpP mod 22µM*, GLP-1R inv ag inconclusive, HEK293 tox -7% and D3 ag 4.
For Cc1[nH]c2ccc(Br)cc2c1CCNC(=O)c1cc2ccccc2oc1=O the results were GLP1R ag 0%, ClpP mod 4%, GLP-1R inv ag 6%, HEK293 tox 2% and D3 ag 3.
CCc1ccccc1NC(=O)CCCn1c(=O)c2cccn2c2ccccc21 was read as ClpP mod -10%, GLP-1R inv ag 11%, HEK293 tox -5% and D3 ag 6.
Screening CN(C(=O)c1ccc(NC(=O)Cc2ccc(NC(=O)C3CCN(C(=O)c4ccccc4)CC3)cc2)cc1)C1CC1 returned GLP1R ag -4%, D3 antag -99*, ClpP mod -4%, GLP-1R inv ag 10%, HEK293 tox -7% and D3 ag -45.
COC(=O)c1cc(=O)nc2sc(-c3ccc(F)cc3)nn12 was read as GLP1R ag 7%, D3 antag -22, ClpP mod 28µM*, GLP-1R inv ag 8%, HEK293 tox 2% and D3 ag -4.
For O=C(CN(Cc1ccccc1)S(=O)(=O)c1ccc(Cl)cc1)NCC1CCCO1 (stereo not given) the results were GLP1R ag 12%, D3 antag -4, GLP-1R inv ag 3%, HEK293 tox -4% and D3 ag 10.
Screening CN1CCc2c(c3ccccc3n2C)C1 returned GLP1R ag 0%, D3 antag -73*, ClpP mod -19%, GLP-1R inv ag -1%, HEK293 tox -1% and D3 ag -3.
Screening COc1ccccc1N1CCN(C(=O)CSc2nc3ccccc3nc2Cc2ccc(C)cc2)CC1 returned ClpP mod -1%, GLP-1R inv ag inconclusive, HEK293 tox -6% and D3 ag 34*.
Screening Cc1ccc2cccc(N=Cc3c(C)[nH]n(-c4ccccc4)c3=O)c2n1 returned GLP1R ag 20%, D3 antag -99*, ClpP mod -1%, GLP-1R inv ag 5.6µM*, HEK293 tox 8% and D3 ag -28.
For Cc1cccc(NC(=S)NNc2cccc(Cl)c2)c1 the results were GLP1R ag 9%, D3 antag -6, GLP-1R inv ag 10µM*, HEK293 tox -11% and D3 ag -6.
`Cc1ccc(C(=O)Nc2ccc3c(c2)nc2n3CCSC2)cc1` gave GLP1R ag -4%, D3 antag -18, ClpP mod 0%, GLP-1R inv ag 0%, HEK293 tox 3% and D3 ag 1.
`C[C@H](CO)N1C[C@H](C)[C@@H](CN(C)S(=O)(=O)c2ccccc2)Oc2ccc(NC(=O)Nc3ccc(C(F)(F)F)cc3)cc2C1=O` gave GLP1R ag -2%, D3 antag 6, ClpP mod -2%, GLP-1R inv ag inconclusive, HEK293 tox inconclusive and D3 ag -8.
For COc1cc(OC)cc(C(=O)NCCc2csc(-c3ccc(C(F)(F)F)cc3)n2)c1 the results were ClpP mod 32µM*, GLP-1R inv ag 10µM*, HEK293 tox 2% and D3 ag 9.
CCc1c(C)nc2c(-c3ccccc3)c(C)[nH]n2c1=O was read as GLP1R ag -6%, D3 antag -21, ClpP mod -1%, GLP-1R inv ag 7%, HEK293 tox 5% and D3 ag -10.
Screening Cc1cc(NCCN2CCOCC2)n2c(nc3ccccc32)c1C#N returned GLP1R ag -5%, D3 antag 12, ClpP mod 3.5µM*, GLP-1R inv ag -2%, HEK293 tox 3% and D3 ag 6.
